Compound activity deposited in PubChem by National Center for Advancing Translational Sciences (NCATS).
Shiga inhibitor – Shiga toxin inhibition; Vero cells, Shiga toxin protein synthesis inhibition reporter; inhibition, % at 38.7 µM; actives 9.2% (n = 290,000); AID 2315; in the data active = inhibition mostly above about 28%, no sharp cut-off; inactive = mostly below about 43%; note: 0% is about no effect
HCMV antiviral – blocks human cytomegalovirus replication; HFF cells, HCMV-luciferase reporter, 72 h; stronger effect = lower value; AID 1259415; activity change, negative = inhibition, % at 57.5 µM; actives 4.5% (n = 410,000); in the data active = activity change below about -60%; inconclusive = no clear call, values can overlap the other calls; inactive = above about -39%; note: % is set by controls: 0 for no effect and ±100 for the full control effect
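Two-dose cell screen: HFF monolayers treated with compounds and infected with luciferase-expressing HCMV at 1 PFU/cell, 72 h at 37C, then lysed for luciferase measurement.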
Pf growth 96h – P. falciparum growth inhibition at 96 hours. actives 6.9% (n = 320,000). P. falciparum luciferase reporter growth, 96 h. Potency, µM (highest dose often 28.7 µM), without a hit: at the highest dose activity change, negative = inhibition, actives largely listed as inhibitors. AID 504834; note: potency is the fitted concentration of half-maximal effect; % is set by controls: 0 for no effect and ±100 for the full control effect
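P. falciparum expressing integrated firefly luciferase grown in erythrocytes (2% hematocrit, 0.05% parasitemia final) with compounds for 96 hours at 37 C, 5% CO2. Growth inhibition read as loss of luminescence after adding luciferase detection reagent.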
Cycloheximide cs – counter-screen hit for Shiga toxin inhibitors, cycloheximide. cell reporter, cycloheximide protein synthesis inhibition counterscreen. max response, %. actives 12% (n = 300,000). AID 2314; in the data active = max response mostly above about 13%, no sharp cut-off; inactive = mostly below about 14%; note: read at 38.3 µM for the half of the compounds with a filed dose; 0% is about no effect
Pf growth 48h – P. falciparum growth inhibition at 48 hours (one generation). P. falciparum luciferase growth in erythrocytes, 48 h. Potency, µM (series often up to 28.7 µM), without a hit: top-dose activity change, negative = inhibition, hits mostly inhibitors. actives 5.9% (n = 310,000); note: potency is the fitted concentration of half-maximal effect; % is set by controls: 0 for no effect and ±100 for the full control effect
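Compounds are pin-transferred into medium, infected erythrocytes (2% hematocrit, 0.1% parasitemia final) are added, and plates sit one parasite generation at 37 C in 5% CO2. Detection reagent is then added and luminescence measured.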
The depositor's hits bear a star; i = inactive; ? = inconclusive; . = not tested or not shown. Sampled rows, rich in hits. Any-hit rate of the full collection: about 20%. Unless noted, calls come from the whole dose curve; as a rule, active = well fitted inhibition curve with a large enough effect; inconclusive = small, poorly fitted or top-dose-only effect, or another doubt; inactive = no such curve, though single readings can be large or run the other way.

SMILES	Shiga inhibitor	HCMV antiviral	Pf growth 96h	Cycloheximide cs	Pf growth 48h
CCOc1ccc(/C=N/n2cnnc2)cc1	1	22	.	-2	0%
COc1ccc2[nH]c(C(=O)N/N=C/c3ccc(O)cc3O)cc2c1	17	-90*	?	8	6.6µM*
C[C@H](CO)N1C[C@H](C)[C@@H](CN(C)C(=O)Nc2ccc3c(c2)OCO3)Oc2ccc(NC(=O)NC3CCCCC3)cc2C1=O	.	-18	.	.	.
COCCn1c(C)cc(C(=O)CSc2ccc3ccccc3n2)c1C	50*	143	.	39*	84%
Cc1cc(NC(=O)CCCn2nc(C)c([N+](=O)[O-])c2C)no1	-4	-16	1.5µM*	8	5%
COc1ccc2nc(NCc3cccnc3)sc2c1	49*	122	?	22*	16%
C/C(=N\Nc1ccc(C(F)(F)F)cn1)c1ccncc1	101*	137	27%	24*	-1%
Oc1ccc(F)c(CN2CCN(c3ncc(Cc4ccccc4)cn3)CC2)c1	.	24	.	.	.
O=C(COC(=O)COc1ccccc1F)Nc1ccc(Cl)cn1	1	9	0%	-2	13%
CCn1c(C)[n+](CCOC(C)=O)c2cc(Cl)c(Cl)cc21	5	?	34%	-1	2.3µM*
COc1cc(C(=O)Nc2ccc3c(c2)N(C(=O)CCN(C)C)c2ccccc2CC3)cc(OC)c1OC	-6	143	9.3µM*	-4	10µM*
Cc1oc(-c2ccc(Cl)cc2)nc1CN1CCCC(C(=O)NCc2ccccc2)C1 (stereo unspecified)	.	-18	.	.	.
NC(=O)c1cc(NC(=O)CCc2nc3ccccc3s2)cc(C(N)=O)c1	7	-29	?	0	-9%
COc1ccccc1/C=C/CN1CCC(Oc2cc(C(=O)NC3CC3)ccc2OC)CC1	10	0	45%	-3	9.3µM*
COC(=O)c1c(SC)nc2ccccc2c1OCc1ccc(Cl)cc1	.	-22	.	.	.
CCN(CC)c1ccc(NC(=O)c2ccccc2F)cc1S(=O)(=O)Nc1ccccc1OC	11	-18	10µM*	-1	4.7µM*
COc1ccc(CN(C(=O)COc2ccccc2)c2ccccc2C(=O)O)cc1	-13	-15	11%	-2	6%
Cc1ccc(-c2cc3nc(C)cc(C)n3n2)cc1	78*	139	57%	38*	145%
C(=N\n1c2ccccc2c2ccccc21)/c1ccccc1	-5	19	-6%	1	45%
COc1ccc(C(=O)N/N=C(/C)c2cccc(NC(=O)C(F)(F)F)c2)cc1	73*	81	146%	37*	192%
Cc1cc(=O)oc2cc(OCC3CC(c4ccc(Cl)cc4)=NO3)ccc12 (stereo unspecified)	14	-35	.	8	9%
Cc1ccc(CN2CCc3c(OCC(=O)Nc4cc(C)ccc4C)cccc3C2=O)cc1	2	.	5.9µM*	2	?
CN(CC1CCCO1)S(=O)(=O)c1ccc(C(=O)Nc2nc(-c3ccccn3)cs2)cc1 (stereo unspecified)	-12	.	3.3µM*	-4	12µM*
CCN(CCC(=O)O)c1ccccc1	5	11	.	5	5%
Cc1nc2cc(NC(=O)Nc3cccc4ccccc34)ccc2n1C	83	76	22%	28	-49%
SMILES	Shiga inhibitor	HCMV antiviral	Pf growth 96h	Cycloheximide cs	Pf growth 48h
Cc1sc2nc(SCc3ccccc3)n(Cc3ccco3)c(=O)c2c1C	20	-36	-28%	0	2%
COc1ccc(OC)c(CCNC(=O)C(C)n2nc(C)c3c(C)n(-c4ccccc4)nc3c2=O)c1 (stereo unspecified)	20	-10	12µM*	-6	-19%
O=C(Nc1nsc(-c2ccccc2)n1)c1cccs1	37*	134	-21%	25*	-45%
COc1ccc2nnc(-c3ccc(C(F)(F)F)cc3)n2n1	-5	21	?	-2	-17%
Fc1cccc2sc(Nc3nc4cc5c(cc4s3)OCCO5)nc12	96*	21	334%	51*	235%
COc1ccc2oc(=O)c(-c3nc(-c4cccs4)no3)cc2c1	.	2	.	.	.
CC(=O)N1CCC(N(Cc2ccco2)C(=O)Nc2ccc(Br)cc2F)CC1	.	-13	.	.	.
COc1ccc2cc3cc(C(=O)NC(C)C)oc3nc2c1	75*	136	2.9µM*	48*	.
COc1ccc(NC(=O)CSc2n[nH]c(CNc3cccc(C)c3)n2)cc1	14	47	?	10	28%
